Hits are enriched below; roughly 6.8% of the tested compounds scored in any of these assays.
Pf Dd2 inh: blocks growth of Plasmodium falciparum Dd2 parasites; P. falciparum Dd2 growth, SYBR Green, 72 h; active compounds read low; activity change, % at 10 µM; 94,000 compounds, 2.3% hits; AID 1159554; in the data active = activity change below about -80%
C diff growth: inhibitors of Clostridium difficile growth; Clostridium difficile clinical isolate growth, OD600, 24 h; active compounds read low; growth activity, negative = inhibition, % at 16 µg/mL (by protocol); 86,000 compounds, 0.25% hits; AID 1259249;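 active = mean growth activity at or below -80% and every replicate also at or below -80%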;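 note: 0% = DMSO wells and -100% = levofloxacin 16 µg/mL wells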
T cruzi growth: blocks T. cruzi growth in NIH3T3 culture. AID 624255. 77,000 compounds, 5.9% hits. inhibition, % at 8.34 µM. T. cruzi beta-gal in NIH3T3, GalScreen luminescence, 90 h;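 active = mean inhibition above about 93%, with at least 55% of replicates each passing it, limit read from the data, passing the limit was not always enough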
Numbers without * were called inactive.

For C[C@@H]1CN([C@H](C)CO)C(=O)c2cc(NS(=O)(=O)c3cccs3)ccc2O[C@@H](C)CCCCO[C@H]1CN(C)C(=O)C1CCCCC1 the results were Pf Dd2 inh -47 and C diff growth -16.
Screening C/C=C/c1ccc2c(c1)[C@H]1[C@H](CCN1S(=O)(=O)c1ccccc1C)[C@@H](CO)N2 returned Pf Dd2 inh -87* and C diff growth -3.
For Cc1ccc(S(=O)(=O)N(C)C[C@H]2OCCCC[C@H](C)Oc3ccc(NC(=O)C4CCCCC4)cc3C(=O)N([C@@H](C)CO)C[C@H]2C)cc1 the results were Pf Dd2 inh -89*, C diff growth 4 and T cruzi growth 63.
Screening C[C@@H]1CN([C@H](C)CO)C(=O)c2cccc(NS(=O)(=O)c3ccc(Cl)cc3)c2O[C@@H]1CN(C)Cc1ccc(C(=O)Nc2ccccc2N)cc1 returned Pf Dd2 inh -87*, C diff growth 2 and T cruzi growth 93.
For C[C@@H]1CCCCO[C@H](CN(C)C(=O)Nc2ccc3c(c2)OCO3)[C@@H](C)CN([C@H](C)CO)C(=O)c2cc(NC(=O)Nc3ccc4c(c3)OCO4)ccc2O1 the results were Pf Dd2 inh -32 and T cruzi growth 47.
`C[C@H](CO)N1C[C@H](C)[C@@H](CN(C)C(=O)NC2CCCCC2)Oc2ncc(/C=C/c3ccccc3)cc2C1=O` gave Pf Dd2 inh -84* and C diff growth 6.
Screening CCC(=O)N1CCC2(CC1)CN(Cc1cc(F)ccc1F)[C@H](CO)c1[nH]c3cc(OC)ccc3c12 returned Pf Dd2 inh -87* and C diff growth 7.
CO[C@@H]1CN(C)C(=O)c2cc(NC(=O)Nc3ccc(Cl)c(Cl)c3)ccc2OC[C@@H](C)NC[C@@H]1C was read as Pf Dd2 inh -86*, C diff growth -97* and T cruzi growth -58.
For COc1ccc(S(=O)(=O)N(C)C[C@H]2Oc3cc(C#CC4CCCC4)ccc3S(=O)(=O)N([C@H](C)CO)C[C@H]2C)cc1 the results were Pf Dd2 inh -51, C diff growth 6 and T cruzi growth 45.
O=C(C1CCC1)N1CCCCN2[C@H](CO)[C@H](c3ccc(C#CC4CCCC4)cc3)[C@@H]2C1 was read as Pf Dd2 inh -6, C diff growth -9 and T cruzi growth 72.
`COc1ccccc1NC(=O)N1CCCCN2[C@@H](CO)[C@H](c3ccc(-c4cccc(C#N)c4)cc3)[C@@H]2C1` gave Pf Dd2 inh -39, C diff growth 16 and T cruzi growth 93.
For COc1cccc(S(=O)(=O)N[C@@H]2C=C[C@H](CC(=O)NCc3ccncc3)O[C@@H]2CO)c1 the results were Pf Dd2 inh 0, C diff growth -1 and T cruzi growth -34.
Screening COc1ccc2c3c([nH]c2c1)[C@@H](CO)N(Cc1ccccc1)CC31CCN(C(=O)c2cccnc2)CC1 returned Pf Dd2 inh -90* and C diff growth 1.
Screening CO[C@@H]1CN(C)C(=O)c2ccc(NC(=O)c3cc(C)on3)cc2OC[C@@H](C)N(S(=O)(=O)c2cccc(C)c2)C[C@H]1C returned Pf Dd2 inh -86*.
Screening O=C(C[C@@H]1CC[C@H](NC(=O)c2ccncc2)[C@H](CO)O1)NCC1CCCCC1 returned Pf Dd2 inh 2 and T cruzi growth 6.
For O=C(O)C[C@H]1C[C@H]2c3cc(NC(=O)C4CCOCC4)ccc3O[C@H]2[C@H](CO)O1 the results were Pf Dd2 inh -25 and C diff growth 5.
Screening COc1ccc(COCC23N=C4SCc5ccccc5C(=O)N4[C@H](c4ccccc4O2)[C@H]3CO[Si](C)(C)C(C)(C)C)cc1 returned C diff growth 2.
COc1cccc(NC(=O)N2[C@@H](CO)[C@H](c3ccccc3)[C@@H]2CNCC(C)C)c1 was read as Pf Dd2 inh -91* and C diff growth -6.
`Cc1ccc(S(=O)(=O)N(C)C[C@@H]2Oc3ccc(NC(=O)Nc4c(C)noc4C)cc3C(=O)N([C@@H](C)CO)C[C@H]2C)cc1` gave Pf Dd2 inh 18, C diff growth -4 and T cruzi growth 16.
CCC(=O)N(C)C[C@H]1Oc2cc(-c3cncnc3)ccc2S(=O)(=O)N([C@@H](C)CO)C[C@H]1C was read as Pf Dd2 inh 26, C diff growth -2 and T cruzi growth 5.
CN1CCN(C(=O)C[C@@H]2CC[C@@H]3[C@H](COC[C@H](O)CN3C(=O)C3CCCC3)O2)CC1 was read as Pf Dd2 inh 10 and T cruzi growth 28.
`COc1ccc2c3c([nH]c2c1)[C@@H](CO)N(Cc1cc(F)ccc1F)CC31CN(C(C)=O)C1` gave Pf Dd2 inh -74 and C diff growth 4.
COc1ccc(C#Cc2ccc3c(c2)[C@H]2[C@H](CCN2C(=O)c2ccccn2)[C@@H](CO)N3)cc1 was read as Pf Dd2 inh -91* and C diff growth 37.
For COc1ccc(S(=O)(=O)N(C)C[C@H]2OCCCC[C@H](C)Oc3ccc(NS(=O)(=O)c4cccs4)cc3C(=O)N([C@H](C)CO)C[C@H]2C)cc1 the results were Pf Dd2 inh -81*, C diff growth -2 and T cruzi growth -37.
N#C[C@H]1[C@@H](c2ccc(C#CC3CC3)cc2)[C@@H](CO)N1C(=O)Nc1ccc(F)cc1 was read as Pf Dd2 inh 33, C diff growth -1 and T cruzi growth 34.
`C[C@@H]1CN([C@@H](C)CO)C(=O)c2cc(C3=CCCCC3)cnc2O[C@H]1CN(C)C(=O)c1cccc(F)c1` gave Pf Dd2 inh -6, C diff growth -7 and T cruzi growth 57.
For Cc1ccc(S(=O)(=O)Nc2ccc3c(c2)C(=O)N([C@@H](C)CO)C[C@@H](C)[C@H](CN(C)CC2CCCCC2)OCCCC[C@H](C)O3)cc1 the results were Pf Dd2 inh -36, C diff growth 15 and T cruzi growth 2.
Screening C=C[C@@H](COC(=O)c1ccc([N+](=O)[O-])cc1)N(Cc1ccc(OC)cc1)S(=O)(=O)c1ccc(Br)cc1 returned C diff growth -3.
Screening OC[C@H]1[C@H](c2ccc(C3=CCCC3)cc2)[C@H]2CN(CCC(F)(F)F)CCCCN21 returned Pf Dd2 inh 30, C diff growth -3 and T cruzi growth 74.
Screening C[C@H]1CN([C@@H](C)CO)C(=O)c2ccccc2-c2ccccc2CO[C@@H]1CN(C)Cc1cccc(C(F)(F)F)c1 returned Pf Dd2 inh -16 and C diff growth 28.
CCCNC(=O)Nc1ccc2c(c1)OC[C@@H](C)N(C(=O)C1CCC1)C[C@@H](C)[C@@H](OC)CN(C)C2=O was read as T cruzi growth 23.
COc1ccc(CN2CC3(CCN(C(=O)Cc4ccncc4)CC3)c3c([nH]c4cc(OC)ccc34)[C@@H]2CO)cc1 was read as Pf Dd2 inh -86* and C diff growth 32.

Source: PubChem
